Most compounds without a hit are left out; they make up all but 27% or so of the library.
CYP2C19 inh: inhibitors of human CYP2C19; P33261; CYP2C19 Supersomes, luciferin-H EGE luminescence, 30 min; inhibition, % at 5 µM; hit rate 21% among 96,000;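 active means CYP2C19 inhibition above a set limit at 5 µM in the primary screen, cut at about 50% in these data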
Cav32 inh: human Cav3.2 channel inhibition, primary screen; O95180; Cav3.2-expressing cells, Fluo-4 calcium fluorescence FDSS; stronger effect = lower value; B-score at 10 µM; hit rate 4% among 100,000; AID 449739;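 active means single-dose well whose peak fluorescence ratio is a statistical outlier from its plate by either plate-standardised score or position-corrected B-score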
Target sequence (O95180 whole entry, looked up): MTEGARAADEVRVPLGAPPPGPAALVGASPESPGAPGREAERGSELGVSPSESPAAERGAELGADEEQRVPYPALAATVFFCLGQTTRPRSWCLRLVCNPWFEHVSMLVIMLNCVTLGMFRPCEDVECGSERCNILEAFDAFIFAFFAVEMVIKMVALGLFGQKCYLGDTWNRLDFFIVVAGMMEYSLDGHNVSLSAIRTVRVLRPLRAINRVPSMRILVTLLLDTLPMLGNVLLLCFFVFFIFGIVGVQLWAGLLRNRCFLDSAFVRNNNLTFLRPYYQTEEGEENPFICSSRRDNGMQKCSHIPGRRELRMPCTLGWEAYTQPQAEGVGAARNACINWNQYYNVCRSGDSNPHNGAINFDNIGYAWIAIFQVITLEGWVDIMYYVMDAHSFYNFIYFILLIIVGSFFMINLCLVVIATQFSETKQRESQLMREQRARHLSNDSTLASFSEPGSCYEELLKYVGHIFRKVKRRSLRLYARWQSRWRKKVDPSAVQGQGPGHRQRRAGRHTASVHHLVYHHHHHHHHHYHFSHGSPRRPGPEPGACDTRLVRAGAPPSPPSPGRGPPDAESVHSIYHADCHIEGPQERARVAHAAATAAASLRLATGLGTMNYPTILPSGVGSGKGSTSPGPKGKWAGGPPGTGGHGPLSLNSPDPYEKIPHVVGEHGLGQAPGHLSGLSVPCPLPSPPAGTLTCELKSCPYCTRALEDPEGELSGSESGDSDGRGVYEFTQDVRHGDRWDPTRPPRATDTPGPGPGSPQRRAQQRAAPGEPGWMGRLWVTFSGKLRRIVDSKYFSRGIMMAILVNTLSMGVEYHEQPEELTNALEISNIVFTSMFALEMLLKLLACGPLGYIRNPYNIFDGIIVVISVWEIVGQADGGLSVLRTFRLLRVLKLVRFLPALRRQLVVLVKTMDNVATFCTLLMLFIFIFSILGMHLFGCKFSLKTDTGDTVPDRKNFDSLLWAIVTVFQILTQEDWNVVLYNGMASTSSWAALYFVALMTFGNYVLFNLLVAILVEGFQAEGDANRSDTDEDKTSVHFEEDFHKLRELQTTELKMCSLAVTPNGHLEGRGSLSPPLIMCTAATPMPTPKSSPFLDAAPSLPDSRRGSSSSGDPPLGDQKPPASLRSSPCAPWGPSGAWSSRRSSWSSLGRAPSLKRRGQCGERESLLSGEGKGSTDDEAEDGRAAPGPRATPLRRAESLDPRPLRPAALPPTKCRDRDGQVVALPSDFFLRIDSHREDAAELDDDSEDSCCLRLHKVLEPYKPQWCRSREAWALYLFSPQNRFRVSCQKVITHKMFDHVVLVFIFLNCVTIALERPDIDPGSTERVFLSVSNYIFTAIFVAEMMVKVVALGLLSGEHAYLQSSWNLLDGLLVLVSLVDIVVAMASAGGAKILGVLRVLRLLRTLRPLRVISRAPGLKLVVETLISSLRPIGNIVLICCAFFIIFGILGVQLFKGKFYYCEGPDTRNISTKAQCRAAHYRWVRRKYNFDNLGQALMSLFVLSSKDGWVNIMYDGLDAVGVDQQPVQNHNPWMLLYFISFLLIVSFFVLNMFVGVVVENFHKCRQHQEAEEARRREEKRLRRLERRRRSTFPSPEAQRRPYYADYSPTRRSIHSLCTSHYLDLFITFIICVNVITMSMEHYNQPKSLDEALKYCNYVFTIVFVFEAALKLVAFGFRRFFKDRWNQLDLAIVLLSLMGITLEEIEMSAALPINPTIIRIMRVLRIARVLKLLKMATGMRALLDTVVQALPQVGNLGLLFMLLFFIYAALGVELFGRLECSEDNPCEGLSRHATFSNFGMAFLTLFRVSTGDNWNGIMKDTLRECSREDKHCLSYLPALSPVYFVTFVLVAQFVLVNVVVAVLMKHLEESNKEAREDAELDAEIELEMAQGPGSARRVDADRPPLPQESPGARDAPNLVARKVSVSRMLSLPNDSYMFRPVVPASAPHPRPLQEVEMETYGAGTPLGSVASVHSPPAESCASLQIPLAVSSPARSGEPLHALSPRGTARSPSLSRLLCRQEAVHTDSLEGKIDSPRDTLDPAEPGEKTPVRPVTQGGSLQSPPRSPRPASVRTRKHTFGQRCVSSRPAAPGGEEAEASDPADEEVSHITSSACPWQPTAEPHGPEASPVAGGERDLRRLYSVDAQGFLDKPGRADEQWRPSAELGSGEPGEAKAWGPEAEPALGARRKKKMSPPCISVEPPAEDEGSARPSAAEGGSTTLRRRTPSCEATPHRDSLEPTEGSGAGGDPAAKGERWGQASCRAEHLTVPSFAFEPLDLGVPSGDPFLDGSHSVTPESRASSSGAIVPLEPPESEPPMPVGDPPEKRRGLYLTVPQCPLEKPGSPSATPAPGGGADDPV
CYP2C9 activ: increases human cytochrome P450 2C9 activity; activation factor at 5 µM; hit rate 1.4% among 96,000; recombinant CYP2C9, luciferin-H conversion, luminescence; stronger effect = higher value; factor 1 = untreated enzyme, 0 = blocked; AID 1024;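 active means activation factor of 2 or more for CYP2C9 at a 5 µM dose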
CYP2C19 act: increases human CYP2C19 enzyme activity; P33261; recombinant CYP2C19, luciferin-H EGE luminescence; stronger effect = higher value; 0 = fully inhibited enzyme, 1 = untreated enzyme; activation factor at 5 µM; 96,000 tested, under 10 active; AID 1025;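 active means activation factor of at least 2 at 5 µM in the primary screen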
CYP2C9 inh: inhibitors of human CYP2C9; P11712; CYP2C9 Supersomes, luciferin-H conversion, luminescence; hit rate 20% among 96,000; inhibition, % at 5 µM;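 active means blocking of liver enzyme CYP2C9 beyond about 50% at 5 µM, limit read from the data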
Each line names hits and unclear results; the compound was inactive in the other large screens.

Cc1cc(C)c(C)c(S(=O)(=O)N2C(=S)NC(=O)C2C(C)C)c1C (stereo not drawn)	none
O=C(COc1ccccc1)N1CCN(C(=O)c2cccs2)CC1	none
COc1cc(/C=C/C(=O)CC(=O)/C=C/c2ccc(O)c(OC)c2)ccc1O	Cav32 inh -4.2 (no result: CYP2C19 inh, CYP2C9 activ, CYP2C19 act, CYP2C9 inh)
CC(C)(C)n1nnnc1C(c1ccc(Cl)cc1)N(Cc1cccnc1)Cc1ccco1 (stereo not drawn)	Cav32 inh -9.48 (no result: CYP2C19 inh, CYP2C9 activ, CYP2C19 act, CYP2C9 inh)
CC(=O)CCc1ccc(OC(=O)c2cccnc2)cc1	none (no result: CYP2C19 inh, CYP2C9 activ, CYP2C19 act, CYP2C9 inh)
c1ccc(-c2noc(COc3ccc4c(c3)OCO4)n2)cc1	none
COc1ccc(S(=O)(=O)N2CCC(C(=O)c3ccc4c(c3)OCCO4)CC2)cc1	none (no result: CYP2C19 inh, CYP2C9 activ, CYP2C19 act, CYP2C9 inh)
Cc1cc(C)n2nc(SCC(=O)c3ccc[nH]3)nc2n1	CYP2C9 inh 55
Cc1ccc(C(=O)Cn2c(C(=O)/C=C/c3ccccc3)nc3ccccc32)cc1	none
CCN(C(=O)CCN1C(=O)c2ccccc2C1=O)C1CCCCC1	CYP2C19 inh 77.5
Nc1c(C(=O)c2ccc(F)cc2)oc2ccccc12	none (no result: CYP2C19 inh, CYP2C9 activ, CYP2C19 act, CYP2C9 inh)
CCN(CC)S(=O)(=O)c1cccc(C(=O)N[C@H](C(=O)OCC(N)=O)C(C)C)c1	none
COC(=O)c1cc(Br)c(=O)n(CCC2=CCCCC2)c1	CYP2C19 inh 96.3, CYP2C9 inh 84.6
COC(=O)CSc1nc(SCc2ccccc2Cl)nc2c1CCCC2	Cav32 inh -4.99, CYP2C9 inh 69.2
CCCNC(=O)CN(CCc1ccccc1)S(C)(=O)=O	CYP2C19 inh 76.5
Cc1ccc(S(=O)(=O)CCC(=O)O)cc1C	none (no result: CYP2C19 inh, CYP2C9 activ, CYP2C19 act, CYP2C9 inh)
N#Cc1c(N)nc2c(c1-c1ccncc1)CCCCCC2	none (no result: CYP2C19 inh, CYP2C9 activ, CYP2C19 act, CYP2C9 inh)
COc1ccc2c(c1)CC(C1(O)C(=O)N(C)c3ccccc31)C2=O (stereo not drawn)	CYP2C19 inh 77
C=CCc1ccc(OCCn2cccc2C=O)c(OC)c1	CYP2C19 inh 69.7
COc1ccc(CC(NC(C)=O)C(=O)NC2CCN(c3nc(C)cc(C)c3C#N)CC2)c(OC)c1 (stereo not drawn)	CYP2C19 inh 86, CYP2C9 inh 55
S=c1nn[nH]n1C12CC3CC(CC(C3)C1)C2	none
O=C(CSc1ncn[nH]1)NCCC(c1ccccc1)c1ccccc1	CYP2C19 inh 83, CYP2C9 inh 65
CCOC(=O)C1=C(C)NC2=C(C(=O)CC(C)(C)C2)C1c1cccc(C)n1 (stereo not drawn)	CYP2C19 inh 54.7
N#CCSc1nnc(Cc2cccs2)n1C1CCCCC1	none
CCOC(=O)c1nc(Nc2ccccc2)c2ccccc2n1	none
COc1cc(NC(=O)c2cc(-c3cccnc3)nc3ccc(C)cc23)c(OC)cc1Cl	none (no result: Cav32 inh)
CCN(CC)S(=O)(=O)c1ccc(-c2nnc(SC)o2)cc1	none
COc1ccc(C(=O)OCCNC(=O)c2c(Cl)nc3ccccn23)cc1	CYP2C19 inh 75
Cc1ccccc1-c1nc(CN2CCC(C(=O)NCCC3=CCCCC3)CC2)c(C)o1	Cav32 inh -7.1
O=C(c1ccco1)n1nc(-c2ccc(Cl)cc2)nc1NCc1ccco1	none
CC(Sc1nnc(-c2cc3ccccc3o2)n1-c1ccccc1)C(=O)O (stereo not drawn)	none
CCC(C(=O)NC(C)CCc1ccco1)n1nc(C)n2c(cc3occc32)c1=O (stereo not drawn)	none (no result: CYP2C19 inh, CYP2C9 activ, CYP2C19 act, CYP2C9 inh)
CC(C)n1nnnc1-c1cc(Cl)cc(Cl)c1	none
NNC(=O)c1nnn(-c2nonc2N)c1-c1cccs1	none
COc1ccc(NC(=O)CN(C)S(=O)(=O)c2ccc3c(c2)CCC(=O)N3)c(OC)c1	CYP2C19 inh 54.8
Nc1scc2c(C(=O)N/N=C/c3ccc(Cl)cc3)nn(-c3ccccc3)c(=O)c12	CYP2C9 inh 54
CCOC(=O)C1CCCN(c2ncnc3c2[nH]c2cccc(OC)c23)C1 (stereo not drawn)	CYP2C19 inh 63
Cc1cc2oc(=O)cc(CN3CCCCC3C)c2c(C)c1Cl (stereo not drawn)	CYP2C19 inh 56
Cc1ccc(C2C(C#N)=C(N)SC(N)=C2C#N)cc1	none (no result: Cav32 inh)
Cc1cc(C)n(C(=O)CCCCCCCC(=O)n2nc(C)cc2C)n1	none (no result: CYP2C19 inh, CYP2C9 activ, CYP2C19 act, CYP2C9 inh)
CCCCn1cnc2cc(NCc3cccc(OC)c3O)ccc21	none
O=C(CN(Cc1ccccc1)C(=O)CCC(=O)Nc1ccccn1)NCc1ccco1	CYP2C19 inh 59
COc1ccccc1C(=O)N1CCN(c2cccc(Cl)c2)CC1	none (no result: CYP2C19 inh, CYP2C9 activ, CYP2C19 act, CYP2C9 inh)
COc1ccc(CCN2C(=O)c3[nH]nc(-c4ccccc4O)c3C2c2cccc(O)c2)cc1OC (stereo not drawn)	CYP2C19 inh 93, CYP2C9 inh 98
CCC(CC)C(=O)Nc1c2c(nn1-c1ccc(OC)cc1)CS(=O)(=O)C2	CYP2C9 inh 55
Cc1onc(-c2ccccc2Cl)c1C(=O)Nc1cccnc1	none
Cc1cccc(N2CCN(C(=O)c3ccc(N4CCCC4=O)cc3)CC2)c1C	CYP2C19 inh 52, CYP2C9 inh 70
N#CC1=C(SCC(=O)Nc2ccccc2)NC(=O)CC1c1ccc(O)cc1 (stereo not drawn)	CYP2C19 inh 71
COc1ccc(CNC(=S)Nc2cc(C)cc(C)c2)cc1	CYP2C9 activ 2
O=S(=O)(Nc1nc2ccccc2s1)c1ccc(Cl)s1	CYP2C19 inh 65, Cav32 inh -5.1, CYP2C9 inh 95
Cc1ccc(Cn2cc(SCC(N)=O)c3ccccc32)cc1	none (no result: CYP2C19 inh, CYP2C9 activ, CYP2C19 act, CYP2C9 inh)
CCOC(=O)Nc1ccc2c(c1)N(C(=O)CN1CCN(C)CC1)c1ccccc1S2	CYP2C19 inh 58
O=C(Cn1c(=O)sc2ccccc21)Nc1ccccc1	CYP2C9 inh 60
Cc1cc(C)nc(N2CCC(C(=O)Nc3ccc4c(c3)CCC4)CC2)n1	none
COc1ccccc1OCc1ccc(C(=O)NN)cc1	CYP2C19 inh 62
Cc1nn(C)c(C)c1S(=O)(=O)N(CC(=O)Nc1ccc2c(c1)OCO2)c1ccc(C(C)C)cc1	none (no result: CYP2C19 inh, CYP2C9 activ, CYP2C19 act, CYP2C9 inh)
COc1ccc(N2CC(C)Cn3c2nc2c3c(=O)[nH]c(=O)n2C)cc1 (stereo not drawn)	none
COc1ccc(NC(=O)C(=O)NNC(=O)c2cccs2)c(OC)c1	none
CC/C=C/C(=O)N1CC2(CC(c3cccc(NC(=O)COc4ccc(Cl)cc4)c3)=NO2)C[C@H]1C(N)=O (stereo partly drawn)	none (no result: CYP2C19 inh, CYP2C9 activ, CYP2C19 act, CYP2C9 inh)
CC(O)[C@H]1CNC(=O)C(=O)N1CC(C)(C)C (stereo partly drawn)	none (no result: CYP2C19 inh, CYP2C9 activ, CYP2C19 act, CYP2C9 inh)
COC(=O)c1c[nH]n2c(=O)cc(C)nc12	none
Cc1noc(C)c1S(=O)(=O)N(CC(=O)N1CCCC1)c1ccc(C(C)C)cc1	none
COc1cccc(C2N(c3cccc(Cl)c3)C(=O)C3CCCN32)c1OC (stereo not drawn)	CYP2C19 inh 78, CYP2C9 inh 70
COCCCNC(=O)c1ccc(CS(=O)(=O)c2ccc(Br)cc2)o1	none
Cc1ccccc1Cc1c(C)nc2c(C(=O)N3CCN(Cc4ccc5c(c4)OCO5)CC3)cnn2c1C	none (no result: CYP2C19 inh, CYP2C9 activ, CYP2C19 act, CYP2C9 inh)
Cc1ccccc1C(=O)Nc1nc(=S)ss1	Cav32 inh -5, CYP2C9 inh 81
Cn1ccs/c1=N\S(=O)(=O)c1ccc(Br)cc1	CYP2C9 activ 2.4
CCOC(=O)/C(C#N)=C\N(C)C	none (no result: Cav32 inh)
